Here are results for 63 compounds from PubChem BioAssay AID651739 (Broad Institute, 2012).

The structures appear in SMILES notation. About 4,100 (73%) of roughly 5,600 compounds were called active. Another 4% or so got no clear call; they are omitted. So high a share suggests a set chosen from earlier hits. Only a sample is shown. Unmarked numbers belong to inactive results.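 Rule for the calls: active = mean replicate inhibition above about 95% and at least 55% of replicates individually reaching it (limit read from the data); inconclusive = only one of the two criteria is met; inactive = neither criterion is met.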

This experiment in a line: T. cruzi intracellular proliferation inhibitors, confirmation, cell-based, NIH3T3 host, beta-gal parasite, luminescence, cherry-pick (AID 651739). Particulars: T. cruzi beta-gal in NIH3T3, GalScreen luminescence, 90 h; at 8.35 µM; stronger effect = higher value.
Broadly, the inhibition is the change of the read-out against control, counted positive when it falls. Take `C[C@H](O)C#Cc1ccc([C@H]2[C@H]3CN(S(=O)(=O)Cc4ccccc4)CCCCN3[C@H]2CO)cc1`: the inhibition is 72.1%.
The same measure for `CC(C)NC(=O)Nc1ccc2c(c1)C(=O)N([C@H](C)CO)C[C@H](C)[C@H](CN(C)C(=O)Nc1ccc(C(F)(F)F)cc1)OCCCC[C@@H](C)O2`: 110% (active); for `O=C(Nc1ccc2c(c1)[C@@H]1C[C@H](CC(=O)N3CCOCC3)O[C@@H](CO)[C@@H]1O2)c1ccc2c(c1)OCO2`: 13.5%.
The same measure for `Cc1ccccc1S(=O)(=O)N1CC[C@H]2[C@H](CO)Nc3ccc(-c4cccc(F)c4)cc3[C@H]21`: 105% (active); for `COc1ccc(NC(=O)N(C)C[C@@H]2Oc3c(NC(=O)NC4CCCCC4)cccc3C(=O)N([C@@H](C)CO)C[C@@H]2C)cc1`: 51.2%.
The same measure for `COCC(=O)N1[C@H](CO)[C@@H](c2ccc(C#Cc3ccccc3F)cc2)[C@@H]1C#N`: 107% (active); for `CNC[C@H]1OCCCC[C@H](C)Oc2ccc(NC(=O)Nc3c(C)noc3C)cc2C(=O)N([C@H](C)CO)C[C@H]1C`: 104% (active).
As to `O=S(=O)(c1ccccc1)N1CC[C@@H]2[C@H]1c1cc(C#Cc3cccc(F)c3)ccc1N[C@@H]2CO`, the inhibition is 97.6% (active).
Take `Cc1noc(C)c1S(=O)(=O)N(C)C[C@H]1Oc2ccc(N(C)C)cc2CC(=O)N([C@H](C)CO)C[C@@H]1C`: the inhibition was -37.8%.
Then `COc1cccc(S(=O)(=O)N2C[C@@H](O)COC[C@@H]3O[C@H](CC(=O)Nc4ccccc4)CC[C@H]32)c1`, with 62.3%; and `C[C@@H]1CN([C@H](C)CO)C(=O)Cc2cc(NC(=O)Cc3ccccc3)ccc2O[C@H]1CN(C)Cc1ccc(Oc2ccccc2)cc1`, with 112% (active); and `Cc1ccc(S(=O)(=O)Nc2ccc3c(c2)C(=O)N([C@H](C)CO)C[C@H](C)[C@H](CN(C)Cc2ccc(Cl)c(Cl)c2)O3)cc1`, with 102% (active).
The same measure for `COc1cccc(S(=O)(=O)N2CCCCN3[C@H](CO)[C@H](c4ccc(C#CC5CC5)cc4)[C@H]3C2)c1`: 105% (active); for `COc1ccc(CN(C)C[C@H]2Oc3ccc(NS(=O)(=O)c4ccc(Cl)cc4)cc3CC(=O)N([C@@H](C)CO)C[C@H]2C)cc1`: 100% (active); for `C[C@@H]1CN([C@@H](C)CO)S(=O)(=O)c2ccc(C#Cc3ccc(F)cc3)cc2O[C@H]1CN(C)C(=O)c1ccccn1`: 108% (active).
Then `N#C[C@@H]1[C@@H](c2ccccc2)[C@@H](CO)N1C(=O)Cc1ccccc1`, with 78.3%; and `C[C@H](CO)N1C[C@H](C)[C@H](CN(C)S(=O)(=O)c2ccc(F)cc2)OCCCC[C@H](C)Oc2ccc(NS(=O)(=O)c3ccc(Cl)cc3)cc2C1=O`, with 92.1%; and `COc1ccc(S(=O)(=O)N(C)C[C@H]2Oc3c(NC(=O)Nc4cccc5ccccc45)cccc3C(=O)N([C@@H](C)CO)C[C@H]2C)cc1`, with 98.8% (active).
Regarding `O=C(C1CCC1)N1CCCCN2[C@H](CO)[C@H](c3ccc(-c4ccncc4)cc3)[C@@H]2C1`, the inhibition is 103% (active).
Regarding `COc1cccc(C#Cc2ccc([C@@H]3[C@H](C#N)N[C@H]3CO)cc2)c1`, the inhibition was 101% (active).
Then `C[C@H]1CN([C@@H](C)CO)S(=O)(=O)c2ccc(C#CCN(C)C)cc2O[C@@H]1CN(C)Cc1ccc(F)cc1`, with 109% (active); and `Cc1ccc(S(=O)(=O)N(C)C[C@@H]2OCCCC[C@@H](C)Oc3ccc(NS(=O)(=O)c4ccc(F)cc4)cc3C(=O)N([C@H](C)CO)C[C@H]2C)cc1`, with 97.7% (active).
The same measure for `O=S(=O)(c1ccc(F)cc1)N1CCCCN2[C@H](C1)[C@H](c1ccc(C3=CCCCC3)cc1)[C@@H]2CO`: 106% (active); for `Cc1ccccc1-c1ccc([C@H]2[C@H]3CN(S(=O)(=O)c4ccc(F)cc4)CCCCN3[C@H]2CO)cc1`: 97.2% (active); for `Cc1ccc(S(=O)(=O)N(C)C[C@@H]2Oc3c(NC(=O)c4nc5ccccc5s4)cccc3C(=O)N([C@H](C)CO)C[C@@H]2C)cc1`: 95.2% (active).
Then `C[C@@H]1CCCCO[C@@H](CN(C)Cc2ccc3c(c2)OCO3)[C@@H](C)CN([C@@H](C)CO)C(=O)c2cc(NC(=O)Nc3ccccc3)ccc2O1`, with 110% (active); and `C[C@H](CO)N1C[C@H](C)[C@@H](CN(C)Cc2ccncc2)Oc2cc(Br)ccc2S1(=O)=O`, with 95.7% (active); and `CC(C)NC(=O)Nc1ccc2c(c1)C(=O)N([C@@H](C)CO)C[C@H](C)[C@H](CN(C)S(=O)(=O)c1ccc(Cl)cc1)OCCCC[C@H](C)O2`, with 104% (active).
For `O=S(=O)(c1ccccc1)N1CC[C@@H]2[C@@H](CO)Nc3ccc(C#Cc4cccc(F)c4)cc3[C@@H]21`, the inhibition was 100% (active).
As for `C[C@@H]1CN([C@@H](C)CO)C(=O)c2cc(NC(=O)Nc3ccc(C(F)(F)F)cc3)ccc2O[C@@H](C)CCCCO[C@H]1CN(C)C(=O)c1ccccc1`, the inhibition is 105% (active).
Then `C[C@@H]1CN([C@H](C)CO)C(=O)c2cc(/C=C/c3ccccc3)cnc2O[C@@H]1CN(C)Cc1ccncc1`, with 86.1%.
For the compound `CCCC#Cc1ccc2c(c1)O[C@@H](CN(C)C(=O)c1ccccc1F)[C@H](C)CN([C@H](C)CO)S2(=O)=O`, the inhibition is 105% (active).
The same measure for `C/C=C/c1ccc([C@H]2[C@@H](CNC(C)C)N(c3nc(CC)cs3)[C@H]2CO)cc1`: 101% (active); for `CC(C)CC#Cc1ccc2c(c1)O[C@H](CN(C)C(=O)C1CC1)[C@@H](C)CN([C@@H](C)CO)S2(=O)=O`: 111% (active).
On to `C[C@@H]1CN([C@H](C)CO)C(=O)c2cc(NS(=O)(=O)c3ccc(Cl)cc3)ccc2O[C@@H](C)CCCCO[C@H]1CN(C)Cc1ccccc1`, for which the inhibition was 97.6% (active).
Take `C[C@H]1CN([C@@H](C)CO)C(=O)c2cccc(NS(=O)(=O)c3cn(C)cn3)c2O[C@@H]1CN(C)CC1CCCCC1`: the inhibition was 46.2%.
The same measure for `O=C(c1cnccn1)N1CC[C@@H]2[C@H](CO)Nc3ccc(-c4cccc(F)c4)cc3[C@@H]21`: 109% (active); for `C[C@@H]1CCCCO[C@H](CN(C)C(=O)Nc2cccc3ccccc23)[C@H](C)CN([C@H](C)CO)C(=O)c2cc(NS(=O)(=O)c3cccs3)ccc2O1`: 103% (active).
The same measure for `C[C@@H]1CN([C@H](C)CO)C(=O)c2cc(-c3cncnc3)cnc2O[C@H]1CN(C)C(=O)Nc1ccc2c(c1)OCO2`: -15.5%.
Consider `O=C(Nc1ccc(Cl)cc1)N[C@@H]1CC[C@@H](CCNC(=O)c2ccccc2F)O[C@H]1CO`, for which the inhibition was 45.6%.
Regarding `CC(C)C#Cc1ccc([C@H]2[C@H](CO)N3CCCCN(C(=O)NC(C)C)C[C@@H]23)cc1`, the inhibition was 103% (active).
In the case of `C[C@@H]1CN([C@@H](C)CO)C(=O)c2cc(C#Cc3ccccc3)cnc2O[C@H]1CN(C)C(=O)c1ccccn1`, the inhibition was 101% (active).
Turning to `COc1ccc(S(=O)(=O)Nc2ccc3c(c2)C(=O)N([C@@H](C)CO)C[C@H](C)[C@H](CN(C)Cc2ccc(C(F)(F)F)cc2)O3)cc1`, the inhibition was 104% (active).
The same measure for `CC(C)(C)[S@@](=O)N1Cc2cc(C(=O)NCc3ccc4c(c3)OCO4)nc(-c3cccc(-c4ccccc4)c3)c2[C@H]1CCO`: 105% (active).
Then `C[C@@H]1CN([C@H](C)CO)C(=O)c2cc(NS(=O)(=O)c3cccs3)ccc2O[C@@H](C)CCCCO[C@H]1CN(C)Cc1ccc(C(F)(F)F)cc1`, with 101% (active); and `C[C@H](CO)N1C[C@H](C)[C@H](CN(C)S(=O)(=O)c2ccccc2)Oc2ncc(-c3cccc(C(F)(F)F)c3)cc2C1=O`, with 108% (active).
The same measure for `COCC(=O)N1CC[C@@H]2[C@@H](CO)Nc3ccc(-c4cccc(C#N)c4)cc3[C@@H]21`: 111% (active); for `COc1ccc(-c2ccc([C@H]3[C@H]4CN(C(=O)c5ccc6c(c5)OCO6)CCCCN4[C@H]3CO)cc2)cc1`: 106% (active).
Turning to `CC(C)CC#Cc1cnc2c(c1)C(=O)N([C@@H](C)CO)C[C@@H](C)[C@H](CN(C)C(=O)Cc1ccncc1)O2`, the inhibition is 76.3%.
The same measure for `COc1ccc(S(=O)(=O)N(C)C[C@H]2OCCCC[C@H](C)Oc3ccc(NS(=O)(=O)c4ccc(F)cc4)cc3C(=O)N([C@@H](C)CO)C[C@@H]2C)cc1`: 106% (active).
Then `CC(C)CC#Cc1ccc2c(c1)O[C@H](CN(C)Cc1cccnc1)[C@H](C)CN([C@@H](C)CO)S2(=O)=O`, with 98.7% (active); and `C[C@@H]1CN([C@@H](C)CO)S(=O)(=O)c2ccc(C#CCN(C)C)cc2O[C@H]1CN(C)C(=O)C1CC1`, with 110% (active); and `C[C@H]1CN([C@@H](C)CO)C(=O)CCCn2cc(nn2)CO[C@H]1CN(C)C(=O)c1ccccc1`, with 103% (active).
Consider `C[C@H](CO)N1C[C@H](C)[C@@H](CN(C)Cc2ccc(-c3ccccc3)cc2)Oc2ccc(NC(=O)CCC(F)(F)F)cc2CC1=O`, for which the inhibition is 92.4%.
As for `Cc1cccc(-c2ccc([C@@H]3[C@@H](CO)N4CCCCN(S(=O)(=O)c5cccs5)C[C@H]34)cc2)c1`, the inhibition is 106% (active).
Turning to `C[C@H](CO)N1C[C@H](C)[C@@H](CN(C)Cc2ccc(C(F)(F)F)cc2)OCCCC[C@H](C)Oc2ccc(NC(=O)C3CCCCC3)cc2C1=O`, the inhibition is 98.1% (active).
On to `CC(C)CC#Cc1ccc2c(c1)O[C@H](CN(C)Cc1ccccc1F)[C@@H](C)CN([C@@H](C)CO)S2(=O)=O`, for which the inhibition is 96.7% (active).
Then `OC[C@@H]1[C@H](c2ccc(C#Cc3ccccc3)cc2)[C@@H]2CN(Cc3cncnc3)CCCCN12`, with 104% (active).
The same measure for `CC(=O)N1CC[C@@H]2[C@H](CO)Nc3ccc(C#Cc4ccccc4F)cc3[C@@H]21`: 70.2%; for `C[C@H]1CN([C@@H](C)CO)S(=O)(=O)c2ccc(C3=CCCCC3)cc2O[C@@H]1CN(C)Cc1ccccc1`: 102% (active).
For `COc1ccc(NC(=O)Nc2ccc3c(c2)C(=O)N([C@H](C)CO)C[C@H](C)[C@H](CN(C)S(=O)(=O)c2ccc(Cl)cc2)OCCCC[C@H](C)O3)cc1`, the inhibition is 104% (active).
With `Cc1ccc(S(=O)(=O)N(C)C[C@H]2OCCCC[C@H](C)Oc3ccc(NC(=O)Cc4ccccc4)cc3C(=O)N([C@@H](C)CO)C[C@@H]2C)cc1`, the inhibition is 110% (active).
Then `C[C@H]1CCCCO[C@H](CN(C)Cc2ccccc2)[C@@H](C)CN([C@@H](C)CO)C(=O)c2cc(NC(=O)c3ccccc3)ccc2O1`, with 113% (active).
